Publication PMC4242493, “Sequence specificity incompletely defines the genome-wide occupancy of Myc”
The full ranking holds about 33,000 sequences; the median of “normalized occupancy” is about 0.075, and the highest 2% start at about 0.095. Shown is part of a subset that was picked to be rich in the highest values.

molecular target: MaxL homodimer (Homo sapiens, UniProt P61244 1-160); assay: universal protein-binding microarray (PBM); PBS-based mixture, 10 nM His-tagged protein dimer, 2% milk, 200 ng/uL BSA, 50 ng/uL salmon testes DNA, 0.02% TX-100; detection with Alexa 488 anti-His antibody;; high values mean tight binding; details: protein: recombinant; tags: C-terminal His-tag (pET21a); chain copies: 2; dsDNA, one strand shown
Sequence (P61244 whole entry): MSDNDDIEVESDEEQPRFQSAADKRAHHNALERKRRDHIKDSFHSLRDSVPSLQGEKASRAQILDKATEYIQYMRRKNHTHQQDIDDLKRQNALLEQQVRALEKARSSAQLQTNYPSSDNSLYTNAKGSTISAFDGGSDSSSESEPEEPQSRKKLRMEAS
Summary of the method: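 A His-tagged protein dimer at 10 nM was incubated on Agilent 4 x 44 K arrays of the 'all 10-mer' universal design, then labelled with 10 ng/μL fluorophore-conjugated anti-His antibody and scanned on a GenePix 4400A. A fluorescence intensity was assigned to each 8-mer. Binding occupancy is each such intensity normalised to that of the highest-ranked one.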

Sequence | binding signal
GAATGCCC | 0.0765 normalized occupancy
AACGTGGC | 0.107 normalized occupancy
CACGCATC | 0.0962 normalized occupancy
GACGCGAA | 0.0735 normalized occupancy
AGGTGACC | 0.0766 normalized occupancy
AGTAGGAT | 0.076 normalized occupancy
AAAGCACT | 0.0757 normalized occupancy
CATGCAGA | 0.0959 normalized occupancy
AGGTGTAT | 0.0924 normalized occupancy
CACGTTTA | 0.0986 normalized occupancy
GTATGGAA | 0.0836 normalized occupancy
AAAGCGTT | 0.0746 normalized occupancy
AACATCCA | 0.0849 normalized occupancy
CATGTACA | 0.0958 normalized occupancy
CGTCGAAC | 0.0719 normalized occupancy
CTTGTCAC | 0.0759 normalized occupancy
CGCACGAG | 0.107 normalized occupancy
ATGGGAGC | 0.0768 normalized occupancy
CTAATATA | 0.0824 normalized occupancy
AGGAACAG | 0.0793 normalized occupancy
CAATGTGG | 0.097 normalized occupancy
ACATGATA | 0.0928 normalized occupancy

Sequence | binding signal
TTCATAAA | 0.0768 normalized occupancy
AGCATTCC | 0.0752 normalized occupancy
AAAGAGCA | 0.0761 normalized occupancy
GAGACCCA | 0.0745 normalized occupancy
TAACATGA | 0.0906 normalized occupancy
ATATGCGA | 0.0834 normalized occupancy
AACCACGG | 0.0843 normalized occupancy
CATCATGC | 0.0995 normalized occupancy
GGACGGCA | 0.0718 normalized occupancy
ACGCGCGG | 0.0929 normalized occupancy
GGAGCCAA | 0.0767 normalized occupancy
CCTTCCCA | 0.0748 normalized occupancy
AAAACGAG | 0.0747 normalized occupancy
ACGTGATG | 0.103 normalized occupancy
AGCGTGGA | 0.106 normalized occupancy
ACAGCGAG | 0.0728 normalized occupancy
ATGGACGG | 0.0788 normalized occupancy
CCCACGAA | 0.0758 normalized occupancy
AAAGCACG | 0.0922 normalized occupancy
AATGCTTC | 0.0816 normalized occupancy
CCCGTGGA | 0.0823 normalized occupancy
TAGTTTGA | 0.0723 normalized occupancy

Sequence | binding signal
CCATGCCA | 0.0875 normalized occupancy
CGTGTGGC | 0.0953 normalized occupancy
CCATGGAC | 0.0837 normalized occupancy
ATGCACGA | 0.0913 normalized occupancy
CATAGGGG | 0.085 normalized occupancy
CGTACACG | 0.0971 normalized occupancy
ACATGAGT | 0.09 normalized occupancy
ACGCACGT | 0.0986 normalized occupancy
CTTAACCC | 0.0738 normalized occupancy
AGTGTTAA | 0.0742 normalized occupancy
CAGGTGCG | 0.0849 normalized occupancy
CATGTGTC | 0.125 normalized occupancy
ACCACAGG | 0.0732 normalized occupancy
CGATGTGA | 0.0833 normalized occupancy
CAACCCAC | 0.082 normalized occupancy
GTCATGCA | 0.0869 normalized occupancy
CAGTTGCA | 0.0721 normalized occupancy
CAGCTGAA | 0.0749 normalized occupancy
ACATGCCC | 0.099 normalized occupancy
CATACACC | 0.0901 normalized occupancy
ACGTGCAT | 0.104 normalized occupancy
AATGCTGC | 0.0788 normalized occupancy

Sequence | binding signal
AACGTTAC | 0.0772 normalized occupancy
ATCCACAT | 0.0977 normalized occupancy
CCAACAAG | 0.0776 normalized occupancy
ATGTATTC | 0.0814 normalized occupancy
CGTACACA | 0.0813 normalized occupancy
CTTGCACA | 0.0801 normalized occupancy
AATGTGAG | 0.0853 normalized occupancy
CGCGTTGC | 0.0781 normalized occupancy
CTAATGTC | 0.0828 normalized occupancy
GGTCTTTA | 0.0763 normalized occupancy
CTACCCGA | 0.0741 normalized occupancy
CATACATG | 0.0969 normalized occupancy
ACGTGCTC | 0.108 normalized occupancy
ACGACGTG | 0.0963 normalized occupancy
AACGCTGT | 0.0729 normalized occupancy
AAATATAC | 0.0881 normalized occupancy
AAATGTAT | 0.0812 normalized occupancy
AGCGTTAC | 0.0823 normalized occupancy
CATGCCAG | 0.0874 normalized occupancy
AGGAGATG | 0.0762 normalized occupancy
ACCTCGAG | 0.0843 normalized occupancy
CACGGCAC | 0.078 normalized occupancy

Sequence | binding signal
CCGTGACG | 0.0782 normalized occupancy
TAGAGCTA | 0.0719 normalized occupancy
CCACGACG | 0.0811 normalized occupancy
ATGAGGGG | 0.0902 normalized occupancy
CAGCGCGC | 0.0795 normalized occupancy
ACCTTCAA | 0.0719 normalized occupancy
CTCGCACC | 0.0733 normalized occupancy
AACTCTAC | 0.0729 normalized occupancy
GTCGTGCA | 0.0855 normalized occupancy
AACGTTGG | 0.0767 normalized occupancy
CTCTATTA | 0.0807 normalized occupancy
GAACATGC | 0.089 normalized occupancy
GGTCTGTA | 0.0752 normalized occupancy
AACACGCG | 0.12 normalized occupancy
CAACAATC | 0.0759 normalized occupancy
CATGTATC | 0.0975 normalized occupancy
CCACATTC | 0.0852 normalized occupancy
CATGTTGA | 0.0943 normalized occupancy
AATCTTCA | 0.072 normalized occupancy
GTATGTTA | 0.0849 normalized occupancy
GCGTGTAC | 0.1 normalized occupancy
